# Results from ChEMBL document CHEMBL1961873, “Compounds: GSK PKIS; Assays: Nanosyn kinase panel” (2012).
# Assays:
# [1] = biological target: MAP/microtubule affinity-regulating kinase 3 (Homo sapiens) (UniProt P27448); conditions: at 1 µM;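 also: reported values are averaged percent inhibition of MARK3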
# [2] = biological target: T1, MAP/microtubule affinity-regulating kinase 4 (Homo sapiens) (UniProt Q96L34); conditions: at 0.1 µM
# T1 sequence (whole entry): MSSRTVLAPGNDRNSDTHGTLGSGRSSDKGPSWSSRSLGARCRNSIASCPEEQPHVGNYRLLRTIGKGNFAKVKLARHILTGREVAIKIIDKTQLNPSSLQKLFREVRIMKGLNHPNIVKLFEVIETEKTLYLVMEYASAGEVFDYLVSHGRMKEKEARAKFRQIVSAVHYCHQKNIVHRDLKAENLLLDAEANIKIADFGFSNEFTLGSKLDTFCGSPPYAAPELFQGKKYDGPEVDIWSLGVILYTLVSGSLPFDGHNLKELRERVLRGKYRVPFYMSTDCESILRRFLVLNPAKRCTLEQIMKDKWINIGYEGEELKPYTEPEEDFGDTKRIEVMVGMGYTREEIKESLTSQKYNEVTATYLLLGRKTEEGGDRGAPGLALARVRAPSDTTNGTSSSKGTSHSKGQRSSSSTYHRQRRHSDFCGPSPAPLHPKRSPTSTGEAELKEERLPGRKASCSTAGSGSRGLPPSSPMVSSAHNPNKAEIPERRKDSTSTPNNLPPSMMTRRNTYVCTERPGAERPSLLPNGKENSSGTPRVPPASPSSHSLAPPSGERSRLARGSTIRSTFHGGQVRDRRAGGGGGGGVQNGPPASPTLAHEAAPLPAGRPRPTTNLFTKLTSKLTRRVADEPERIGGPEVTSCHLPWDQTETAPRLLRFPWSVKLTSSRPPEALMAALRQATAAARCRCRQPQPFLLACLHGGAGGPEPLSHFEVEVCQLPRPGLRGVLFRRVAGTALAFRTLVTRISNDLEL
# [3] = biological target: T1, MAP/microtubule affinity-regulating kinase 4 (Homo sapiens); conditions: at 1 µM
# [4] = biological target: Maternal embryonic leucine zipper kinase (Homo sapiens) (UniProt Q14680); conditions: at 0.1 µM
# Sequence of Maternal embryonic leucine zipper kinase (Homo sapiens) (Q14680 whole entry, looked up): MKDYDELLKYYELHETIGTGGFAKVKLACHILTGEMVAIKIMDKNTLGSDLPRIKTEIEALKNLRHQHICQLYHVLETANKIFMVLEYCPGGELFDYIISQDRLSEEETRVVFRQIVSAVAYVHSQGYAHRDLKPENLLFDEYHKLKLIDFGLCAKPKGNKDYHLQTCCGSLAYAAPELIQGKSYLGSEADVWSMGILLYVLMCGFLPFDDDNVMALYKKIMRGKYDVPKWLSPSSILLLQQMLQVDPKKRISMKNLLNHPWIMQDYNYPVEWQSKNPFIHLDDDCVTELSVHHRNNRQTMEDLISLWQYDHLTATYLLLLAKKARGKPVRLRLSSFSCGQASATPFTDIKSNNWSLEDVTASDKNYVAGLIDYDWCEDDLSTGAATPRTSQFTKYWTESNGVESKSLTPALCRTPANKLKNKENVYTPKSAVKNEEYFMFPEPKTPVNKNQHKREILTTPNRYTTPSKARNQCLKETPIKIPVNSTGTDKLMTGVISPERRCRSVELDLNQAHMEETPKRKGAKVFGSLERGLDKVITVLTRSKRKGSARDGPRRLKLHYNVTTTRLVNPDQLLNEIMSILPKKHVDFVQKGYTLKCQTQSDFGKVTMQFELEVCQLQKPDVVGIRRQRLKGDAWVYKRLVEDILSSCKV
# [5] = biological target: Maternal embryonic leucine zipper kinase (Homo sapiens) (UniProt Q14680); conditions: at 1 µM
# [6] = biological target: MAP kinase-interacting serine/threonine-protein kinase 1 (Homo sapiens) (UniProt Q9BUB5); conditions: at 0.1 µM
# Sequence of MAP kinase-interacting serine/threonine-protein kinase 1 (Homo sapiens) (Q9BUB5 whole entry, looked up): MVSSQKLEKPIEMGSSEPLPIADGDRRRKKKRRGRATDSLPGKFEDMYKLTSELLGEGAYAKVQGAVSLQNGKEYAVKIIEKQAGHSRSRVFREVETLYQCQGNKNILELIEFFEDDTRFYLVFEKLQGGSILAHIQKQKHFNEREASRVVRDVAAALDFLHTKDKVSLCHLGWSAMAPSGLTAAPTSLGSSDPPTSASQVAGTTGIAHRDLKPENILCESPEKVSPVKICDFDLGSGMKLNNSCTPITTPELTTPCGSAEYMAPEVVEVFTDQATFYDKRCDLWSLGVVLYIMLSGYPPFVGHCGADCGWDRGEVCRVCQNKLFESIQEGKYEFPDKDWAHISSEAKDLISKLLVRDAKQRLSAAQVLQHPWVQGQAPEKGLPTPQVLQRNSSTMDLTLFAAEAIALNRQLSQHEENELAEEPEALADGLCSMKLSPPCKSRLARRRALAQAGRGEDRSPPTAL
# [7] = biological target: MAP kinase-interacting serine/threonine-protein kinase 1 (Homo sapiens) (UniProt Q9BUB5); conditions: at 1 µM
# [8] = biological target: MAP kinase-interacting serine/threonine-protein kinase 2 (Homo sapiens) (UniProt Q9HBH9); conditions: at 0.1 µM
# Sequence of MAP kinase-interacting serine/threonine-protein kinase 2 (Homo sapiens) (Q9HBH9 whole entry, looked up): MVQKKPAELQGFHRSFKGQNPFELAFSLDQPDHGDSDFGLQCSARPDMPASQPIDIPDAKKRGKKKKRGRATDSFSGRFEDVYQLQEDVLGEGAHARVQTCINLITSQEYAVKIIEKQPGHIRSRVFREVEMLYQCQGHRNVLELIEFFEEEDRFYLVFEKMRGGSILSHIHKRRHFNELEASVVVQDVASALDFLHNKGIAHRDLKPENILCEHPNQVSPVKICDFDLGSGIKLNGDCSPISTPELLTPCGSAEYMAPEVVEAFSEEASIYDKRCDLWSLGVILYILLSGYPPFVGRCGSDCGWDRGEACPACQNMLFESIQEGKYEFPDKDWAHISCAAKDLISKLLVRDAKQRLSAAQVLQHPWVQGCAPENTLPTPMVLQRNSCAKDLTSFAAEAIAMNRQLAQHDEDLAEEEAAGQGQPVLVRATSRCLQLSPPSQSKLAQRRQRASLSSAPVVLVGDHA
# [9] = biological target: MAP kinase-interacting serine/threonine-protein kinase 2 (Homo sapiens) (UniProt Q9HBH9); conditions: at 1 µM
# [10] = biological target: Serine/threonine-protein kinase MARK2 (Homo sapiens) (UniProt Q7KZI7); conditions: at 0.1 µM
# Sequence of Serine/threonine-protein kinase MARK2 (Homo sapiens) (Q7KZI7 whole entry, the tested form may be a part): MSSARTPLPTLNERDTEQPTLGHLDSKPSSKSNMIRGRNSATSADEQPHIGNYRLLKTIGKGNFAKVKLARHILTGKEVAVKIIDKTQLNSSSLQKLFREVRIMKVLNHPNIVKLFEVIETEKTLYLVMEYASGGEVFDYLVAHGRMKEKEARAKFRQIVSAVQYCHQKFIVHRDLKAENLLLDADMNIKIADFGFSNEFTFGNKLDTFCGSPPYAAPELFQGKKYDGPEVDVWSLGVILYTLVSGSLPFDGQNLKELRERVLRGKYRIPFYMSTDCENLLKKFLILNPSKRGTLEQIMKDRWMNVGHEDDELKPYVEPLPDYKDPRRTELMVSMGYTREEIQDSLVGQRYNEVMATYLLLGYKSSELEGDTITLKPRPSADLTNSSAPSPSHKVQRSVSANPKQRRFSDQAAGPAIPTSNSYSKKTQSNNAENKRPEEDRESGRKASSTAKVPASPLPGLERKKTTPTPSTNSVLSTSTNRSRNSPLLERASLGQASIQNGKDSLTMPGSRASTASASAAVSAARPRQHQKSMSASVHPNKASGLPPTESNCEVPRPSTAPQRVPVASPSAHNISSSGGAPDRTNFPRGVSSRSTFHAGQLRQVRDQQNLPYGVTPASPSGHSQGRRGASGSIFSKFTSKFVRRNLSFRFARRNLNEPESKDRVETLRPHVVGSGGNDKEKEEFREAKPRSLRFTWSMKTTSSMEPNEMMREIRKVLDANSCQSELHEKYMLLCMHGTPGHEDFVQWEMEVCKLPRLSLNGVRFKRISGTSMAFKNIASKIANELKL
# [11] = biological target: Serine/threonine-protein kinase MARK2 (Homo sapiens) (UniProt Q7KZI7); conditions: at 1 µM
# [12] = biological target: PAS domain-containing serine/threonine-protein kinase (Homo sapiens) (UniProt Q96RG2); conditions: at 0.1 µM
# Sequence of PAS domain-containing serine/threonine-protein kinase (Homo sapiens) (Q96RG2 whole entry, the tested form may be a part, canonical isoform): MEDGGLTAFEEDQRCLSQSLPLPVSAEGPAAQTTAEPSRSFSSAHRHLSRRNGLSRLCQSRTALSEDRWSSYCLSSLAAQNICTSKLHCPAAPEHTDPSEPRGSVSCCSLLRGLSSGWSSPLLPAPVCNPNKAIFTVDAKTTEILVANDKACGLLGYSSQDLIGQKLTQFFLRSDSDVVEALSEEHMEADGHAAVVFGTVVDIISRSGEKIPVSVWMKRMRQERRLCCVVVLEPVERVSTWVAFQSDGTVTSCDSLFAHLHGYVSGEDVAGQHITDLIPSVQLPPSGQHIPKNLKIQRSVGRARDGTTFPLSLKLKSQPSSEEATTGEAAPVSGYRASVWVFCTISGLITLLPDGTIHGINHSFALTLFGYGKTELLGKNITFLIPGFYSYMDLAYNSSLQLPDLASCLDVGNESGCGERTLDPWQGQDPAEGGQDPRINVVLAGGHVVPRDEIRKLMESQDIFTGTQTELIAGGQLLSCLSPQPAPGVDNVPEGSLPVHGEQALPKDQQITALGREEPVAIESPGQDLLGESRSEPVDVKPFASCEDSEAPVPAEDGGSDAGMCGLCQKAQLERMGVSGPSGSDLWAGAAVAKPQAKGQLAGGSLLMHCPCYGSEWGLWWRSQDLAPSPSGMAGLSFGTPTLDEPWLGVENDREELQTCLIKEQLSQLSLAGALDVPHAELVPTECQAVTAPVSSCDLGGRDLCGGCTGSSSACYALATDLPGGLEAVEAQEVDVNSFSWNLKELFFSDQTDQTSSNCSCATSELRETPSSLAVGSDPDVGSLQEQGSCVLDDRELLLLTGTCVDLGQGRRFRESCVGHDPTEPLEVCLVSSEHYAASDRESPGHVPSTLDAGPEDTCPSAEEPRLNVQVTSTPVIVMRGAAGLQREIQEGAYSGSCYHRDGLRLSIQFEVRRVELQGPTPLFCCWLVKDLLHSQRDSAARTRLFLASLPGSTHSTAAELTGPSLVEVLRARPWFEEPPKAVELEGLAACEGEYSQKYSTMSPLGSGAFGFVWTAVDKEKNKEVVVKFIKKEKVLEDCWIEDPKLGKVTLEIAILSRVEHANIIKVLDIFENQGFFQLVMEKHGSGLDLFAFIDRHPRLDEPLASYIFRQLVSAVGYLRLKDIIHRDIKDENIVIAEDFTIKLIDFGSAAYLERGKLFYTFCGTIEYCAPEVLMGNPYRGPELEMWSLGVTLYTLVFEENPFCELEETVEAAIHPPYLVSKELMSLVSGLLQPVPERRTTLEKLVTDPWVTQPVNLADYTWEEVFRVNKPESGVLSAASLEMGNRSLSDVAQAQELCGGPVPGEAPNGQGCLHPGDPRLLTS
# [13] = biological target: PAS domain-containing serine/threonine-protein kinase (Homo sapiens) (UniProt Q96RG2); conditions: at 1 µM
# [14] = biological target: Phosphorylase b kinase gamma catalytic chain, skeletal muscle/heart isoform (Homo sapiens) (UniProt Q16816); conditions: at 0.1 µM
# Sequence of Phosphorylase b kinase gamma catalytic chain, skeletal muscle/heart isoform (Homo sapiens) (Q16816 whole entry, looked up, canonical isoform): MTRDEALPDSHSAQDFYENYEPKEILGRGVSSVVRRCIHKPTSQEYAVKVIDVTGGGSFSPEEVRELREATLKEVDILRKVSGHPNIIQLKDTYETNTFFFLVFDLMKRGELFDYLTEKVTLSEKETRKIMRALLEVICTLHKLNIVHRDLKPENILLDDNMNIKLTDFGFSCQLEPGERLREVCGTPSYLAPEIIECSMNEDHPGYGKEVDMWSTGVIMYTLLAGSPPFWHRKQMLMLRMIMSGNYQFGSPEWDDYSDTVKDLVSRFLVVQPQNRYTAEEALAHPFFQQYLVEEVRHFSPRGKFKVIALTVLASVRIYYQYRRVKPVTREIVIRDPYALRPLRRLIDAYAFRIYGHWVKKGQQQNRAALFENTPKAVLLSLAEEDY
# [15] = biological target: Phosphorylase b kinase gamma catalytic chain, skeletal muscle/heart isoform (Homo sapiens) (UniProt Q16816); conditions: at 1 µM
# [16] = biological target: T2, Phosphorylase b kinase gamma catalytic chain, liver/testis isoform (Homo sapiens) (UniProt P15735); conditions: at 0.1 µM
# T2 sequence (whole entry): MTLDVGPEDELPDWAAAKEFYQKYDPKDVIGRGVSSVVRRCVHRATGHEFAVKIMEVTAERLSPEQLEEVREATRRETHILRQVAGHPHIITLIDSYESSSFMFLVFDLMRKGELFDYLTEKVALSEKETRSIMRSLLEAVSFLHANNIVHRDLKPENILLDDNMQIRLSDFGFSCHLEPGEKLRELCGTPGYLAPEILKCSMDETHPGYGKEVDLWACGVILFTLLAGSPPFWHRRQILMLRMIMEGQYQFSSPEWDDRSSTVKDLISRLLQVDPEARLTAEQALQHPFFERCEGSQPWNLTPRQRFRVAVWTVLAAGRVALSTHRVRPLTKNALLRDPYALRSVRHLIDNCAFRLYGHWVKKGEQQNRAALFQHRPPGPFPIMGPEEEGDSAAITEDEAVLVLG
# [17] = biological target: T2, Phosphorylase b kinase gamma catalytic chain, liver/testis isoform (Homo sapiens); conditions: at 1 µM
# [18] = biological target: Serine/threonine-protein kinase pim-1 (Homo sapiens) (UniProt P11309); conditions: at 0.1 µM
# Sequence of Serine/threonine-protein kinase pim-1 (Homo sapiens) (P11309 whole entry, looked up): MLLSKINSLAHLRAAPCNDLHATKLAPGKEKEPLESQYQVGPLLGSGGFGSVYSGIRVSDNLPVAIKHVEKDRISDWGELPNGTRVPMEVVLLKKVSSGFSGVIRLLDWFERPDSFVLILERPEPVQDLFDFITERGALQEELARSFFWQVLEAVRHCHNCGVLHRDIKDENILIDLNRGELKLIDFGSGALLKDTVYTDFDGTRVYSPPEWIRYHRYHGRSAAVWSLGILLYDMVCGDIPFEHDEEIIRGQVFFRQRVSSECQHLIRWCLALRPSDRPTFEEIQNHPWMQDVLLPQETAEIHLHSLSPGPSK
# [19] = biological target: Serine/threonine-protein kinase pim-1 (Homo sapiens) (UniProt P11309); conditions: at 1 µM
# [20] = biological target: Serine/threonine-protein kinase pim-2 (Homo sapiens) (UniProt Q9P1W9); conditions: at 0.1 µM;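 also: reported value is the mean percent inhibition of PIM2, measured in the GSK PKIS kinase inhibitor set screen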
# Sequence of Serine/threonine-protein kinase pim-2 (Homo sapiens) (Q9P1W9 whole entry, looked up): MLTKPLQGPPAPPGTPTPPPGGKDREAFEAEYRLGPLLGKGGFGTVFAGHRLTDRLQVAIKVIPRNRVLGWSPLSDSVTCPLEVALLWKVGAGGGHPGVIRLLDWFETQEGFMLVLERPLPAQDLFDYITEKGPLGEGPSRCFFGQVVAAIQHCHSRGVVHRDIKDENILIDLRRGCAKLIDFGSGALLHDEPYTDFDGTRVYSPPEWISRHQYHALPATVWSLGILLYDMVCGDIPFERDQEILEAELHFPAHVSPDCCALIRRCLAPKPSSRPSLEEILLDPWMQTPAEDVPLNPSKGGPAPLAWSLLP
SMILES,inhibition [1] [%],inhibition [2] [%],inhibition [3] [%],inhibition [4] [%],inhibition [5] [%],inhibition [6] [%],inhibition [7] [%],inhibition [8] [%],inhibition [9] [%],inhibition [10] [%],inhibition [11] [%],inhibition [12] [%],inhibition [13] [%],inhibition [14] [%],inhibition [15] [%],inhibition [16] [%],inhibition [17] [%],inhibition [18] [%],inhibition [19] [%],inhibition [20] [%]
Cc1cc(O)cc(C)c1/C=C/c1cncc(C(=O)N(C)C)c1,13.7,1.25,2.49,3.84,4.23,4.18,18,2.2,9.99,-1.4,1.77,0.83,-0.85,3.09,2.61,2.55,0.54,1.21,2.17,0.03
COc1cc(/C=N/Nc2ncnc3c2cnn3C(C)C)ccc1O,0.41,0.37,4.17,26.7,80.3,1.07,5.78,1.33,2.77,-0.89,1.32,-0.76,-1.33,2.28,5.02,-0.14,1.57,0.52,2.04,0.9
CN(c1ccc(NC(=O)Nc2ccc(OC(F)(F)F)cc2)cc1)c1ccnc(Nc2cccc(S(N)(=O)=O)c2)n1,-0.68,0.65,1.56,0.77,-2.07,29.2,73.3,20.5,67.3,-1.1,-1.52,0.55,0.28,1.77,9.58,3.6,2.53,0.23,-0.84,0.55
N#Cc1cccc(Nc2nccc(-c3cnn4ncccc34)n2)c1,13.1,1.74,9.89,12.5,55.9,6.09,22.5,5.65,33,1.3,9.5,0.25,0.01,15.8,58.3,7.04,22.2,1.44,12.4,0.59
COc1cc2ncn(-c3cc(OCc4ccccc4S(C)(=O)=O)c(C#N)s3)c2cc1OC,88.3,34.9,76.6,1.64,8.3,11.7,47.7,41.8,76.8,25.9,70.7,0.91,0.31,45.2,76.5,4.94,10.9,0.71,0.97,0.9
Cc1ccc2c(-c3ccnc(Nc4cccc(C(F)(F)F)c4)n3)c(-c3ccccc3)nn2n1,3.93,2.61,2.82,5.84,10.4,3.3,4.19,2.04,3.52,1.89,4.11,-0.16,-0.17,2.62,7.08,4.1,4.82,1.05,1.72,-0.26
NS(=O)(=O)c1ccc(-c2cc3ccncc3cc2OCc2ccccc2)cc1,0.1,0.25,1.99,1.24,3.87,4.45,17.7,4.29,26.4,-2.14,-0.56,-0.27,0.09,3.43,8.39,5.17,5.11,0.14,0.86,-0.34
